The record followed here is PubChem BioAssay.

Assay [1] concerns Plasmodium falciparum Sir2 (PF13_0152, Sir2A). Description: Plasmodium falciparum Sir2A binding compounds – biochemical, small-molecule microarray, 635 nm fluorescence, primary screen (AID 1098).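 Also: score merges spot fluorescence intensity with its signal-to-noise ratio.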 Particulars: fluorescence 635 nm, higher = more signal.
Assay [2] can be described thus: probe aDKK1 binding to arrayed compounds – biochemical, biotinylated probe, 635/667 nm fluorescence, primary screen (AID 1099).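 Also: score merges 667nm spot fluorescence with signal to noise across triplicate slides.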 The conditions noted are these: small-molecule microarray, higher = more signal.
Assay [3] can be described thus: probe aCHRDL2 binding to arrayed compounds – biochemical, biotinylated probe, 635/667 nm fluorescence, primary screen (AID 1100). The conditions noted are these: small-molecule microarray, higher = more signal.
A short description of assay [4]: change in splice reporter luminescence, either direction, cell-based, HEK293, spliceosome inhibition project, primary screen (AID 1101).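 Also: HEK293 cells carrying a splicing-competent luciferase reporter gene; test concentration not given here.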 The conditions noted are these: HEK293 splicing luciferase reporter, 24 h, higher = more signal, called active from +8 up or from −8 down.
For assay [5], the target named is Fibroblast growth factor 10 (Homo sapiens) (UniProt O15520). Description: compounds binding fibroblast growth factor 10 – biochemical, small-molecule microarray, 635 nm fluorescence, primary screen (AID 1102). Particulars: FGF10 binding, fluorescence 635 nm, higher = more signal.
Sequence of Fibroblast growth factor 10 (Homo sapiens) (O15520 whole entry, looked up): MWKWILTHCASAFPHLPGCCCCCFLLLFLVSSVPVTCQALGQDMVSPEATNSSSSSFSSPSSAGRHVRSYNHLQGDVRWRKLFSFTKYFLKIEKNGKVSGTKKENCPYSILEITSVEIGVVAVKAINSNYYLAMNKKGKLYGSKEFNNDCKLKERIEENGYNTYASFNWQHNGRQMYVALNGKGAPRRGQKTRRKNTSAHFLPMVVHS
The subject of assay [6] is glycogen synthase kinase-3 (GSK3A per assay name; protocol says GSK3B). Description: compounds binding glycogen synthase kinase-3 – biochemical, small-molecule microarray, 635 nm fluorescence, GSK3A, primary screen (AID 1103). Also: the record names both GSK3A and GSK3B. The conditions noted are these: fluorescence 635 nm, higher = more signal.
In assay [7] the target is Epidermal growth factor receptor (Homo sapiens) (UniProt P00533). The experiment in a line: compounds binding epidermal growth factor receptor – biochemical, small-molecule microarray, 635 nm fluorescence, primary screen (AID 1104).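 Also: score merges 667 nm emission intensity with spot signal to noise over triplicate slides.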 Particulars: EGFR binding, higher = more signal.
Sequence of Epidermal growth factor receptor (Homo sapiens) (P00533 whole entry, looked up): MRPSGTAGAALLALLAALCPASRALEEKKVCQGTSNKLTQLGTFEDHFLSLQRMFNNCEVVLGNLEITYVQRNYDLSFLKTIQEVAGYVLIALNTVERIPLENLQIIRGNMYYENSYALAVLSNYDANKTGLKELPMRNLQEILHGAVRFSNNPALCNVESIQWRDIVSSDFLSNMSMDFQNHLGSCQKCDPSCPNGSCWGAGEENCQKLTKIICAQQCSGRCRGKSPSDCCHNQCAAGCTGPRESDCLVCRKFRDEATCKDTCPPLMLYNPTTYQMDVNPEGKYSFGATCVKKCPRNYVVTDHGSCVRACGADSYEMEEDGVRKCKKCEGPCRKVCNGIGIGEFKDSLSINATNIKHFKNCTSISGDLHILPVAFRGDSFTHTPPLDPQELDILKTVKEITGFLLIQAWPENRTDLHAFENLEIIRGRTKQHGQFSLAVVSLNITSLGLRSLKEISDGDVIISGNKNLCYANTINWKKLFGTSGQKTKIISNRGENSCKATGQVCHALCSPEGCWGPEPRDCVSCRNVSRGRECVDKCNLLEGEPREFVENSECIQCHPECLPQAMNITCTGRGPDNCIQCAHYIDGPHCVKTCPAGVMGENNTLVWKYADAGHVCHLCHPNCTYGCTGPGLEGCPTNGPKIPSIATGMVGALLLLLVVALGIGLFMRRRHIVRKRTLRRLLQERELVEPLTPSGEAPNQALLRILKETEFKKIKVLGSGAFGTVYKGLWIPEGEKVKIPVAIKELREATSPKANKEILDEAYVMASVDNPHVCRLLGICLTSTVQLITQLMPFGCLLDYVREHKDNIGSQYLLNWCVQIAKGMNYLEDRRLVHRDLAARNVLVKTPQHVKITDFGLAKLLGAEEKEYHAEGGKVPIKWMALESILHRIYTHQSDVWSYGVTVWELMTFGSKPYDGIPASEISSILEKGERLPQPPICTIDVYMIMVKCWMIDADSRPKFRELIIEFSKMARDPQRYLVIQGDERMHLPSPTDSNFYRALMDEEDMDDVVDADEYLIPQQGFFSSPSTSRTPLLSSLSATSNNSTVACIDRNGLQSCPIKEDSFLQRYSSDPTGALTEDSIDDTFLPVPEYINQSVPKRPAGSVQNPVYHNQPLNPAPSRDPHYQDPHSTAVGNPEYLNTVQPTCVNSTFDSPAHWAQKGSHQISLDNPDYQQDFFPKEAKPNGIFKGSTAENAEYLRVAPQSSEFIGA
The target of assay [8] is Follistatin-related protein 3 (Homo sapiens) (UniProt O95633). The experiment in a line: compounds binding follistatin-related protein 3 – biochemical, small-molecule microarray, 635 nm fluorescence, primary screen (AID 1105).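 Also: score merges emission near 667 nm and signal to noise per printed spot across three slides.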 Particulars: FSTL3 binding, higher = more signal.
Sequence of Follistatin-related protein 3 (Homo sapiens) (O95633 whole entry, looked up): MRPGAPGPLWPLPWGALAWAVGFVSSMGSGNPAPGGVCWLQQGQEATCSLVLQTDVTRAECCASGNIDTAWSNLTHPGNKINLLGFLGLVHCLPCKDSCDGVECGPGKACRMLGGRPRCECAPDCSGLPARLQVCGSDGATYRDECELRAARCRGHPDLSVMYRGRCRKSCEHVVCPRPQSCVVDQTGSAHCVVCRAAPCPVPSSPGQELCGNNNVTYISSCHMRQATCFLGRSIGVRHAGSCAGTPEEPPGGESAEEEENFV
Assay [9] deals with Dickkopf-related protein 1 (Homo sapiens) (UniProt O94907). The experiment in a line: small molecules binding DKK1 protein – biochemical, small-molecule microarray, 635 nm fluorescence scan, primary screen (AID 1106).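 Also: score merges emission near 667 nm with signal to noise over three replicate slides.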 The conditions noted are these: higher = more signal.
Sequence of Dickkopf-related protein 1 (Homo sapiens) (O94907 whole entry, looked up): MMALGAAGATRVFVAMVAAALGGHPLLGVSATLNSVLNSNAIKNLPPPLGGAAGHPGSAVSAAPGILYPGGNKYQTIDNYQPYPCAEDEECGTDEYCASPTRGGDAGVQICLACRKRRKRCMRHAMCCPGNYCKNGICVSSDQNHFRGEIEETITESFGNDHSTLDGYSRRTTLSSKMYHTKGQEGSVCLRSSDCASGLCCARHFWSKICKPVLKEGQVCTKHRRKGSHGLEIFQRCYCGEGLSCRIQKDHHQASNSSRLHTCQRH
Assay [10] has as its system Inhibin beta A chain (activin A). Description: small molecules binding activin A – biochemical, small-molecule microarray, 635 nm fluorescence scan, primary screen (AID 1107).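 Also: mouse activin A protein probed at 4.33 µg/mL on printed slides; score merges bound-protein fluorescence near 667 nm with spot signal-to-noise.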 The conditions noted are these: INHBA, higher = more signal.
Assay [11] has as its system Human papillomavirus type 1a protein E7 (residues 44-93). Description: small molecules binding HPV E7 44-93 – biochemical, small-molecule microarray, residues 44-93, 635 nm fluorescence, primary screen (AID 1108).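 Also: E7 fragment applied at 1 µg/mL in TBST for 1 h at 4 C; score combines spot fluorescence with its signal to noise ratio.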 Particulars: fluorescence 635 nm, higher = more signal.
Assay [12] can be described thus: hepatitis C replication reporter changes, two-sided – Huh7 cells, luciferase reporter, HCV replication inhibitor project, primary screen (AID 1109).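 Also: huh7 hepatoma cells harbouring a luciferase neomycin HCV replicon reporter; luciferase luminescence as measure of HCV replicon replication; test concentration not given here.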 The conditions noted are these: Huh7 HCV replicon luciferase reporter, 48 h; higher = more signal. For orientation: In a reporter assay the amount or activity of a reporter protein is the signal.
Assay [13] deals with Left-right determination factor 2 (Homo sapiens) (UniProt O00292). Description: small molecules binding LEFTY2 protein – biochemical, small-molecule microarray, 635 nm fluorescence scan, primary screen (AID 1110). The conditions noted are these: higher = more signal.
Sequence of Left-right determination factor 2 (Homo sapiens) (O00292 whole entry, looked up): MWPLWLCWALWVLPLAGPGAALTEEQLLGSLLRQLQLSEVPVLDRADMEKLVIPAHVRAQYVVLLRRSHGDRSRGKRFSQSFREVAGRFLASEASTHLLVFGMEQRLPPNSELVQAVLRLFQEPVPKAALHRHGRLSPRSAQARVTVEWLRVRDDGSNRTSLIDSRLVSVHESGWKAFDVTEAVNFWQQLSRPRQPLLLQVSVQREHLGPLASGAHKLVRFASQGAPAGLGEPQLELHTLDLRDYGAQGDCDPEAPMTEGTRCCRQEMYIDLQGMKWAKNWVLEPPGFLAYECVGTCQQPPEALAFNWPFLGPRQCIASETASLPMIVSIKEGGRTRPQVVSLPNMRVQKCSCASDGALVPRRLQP
Assay [14] addresses Calmodulin-1 (Homo sapiens) (UniProt P0DP23). The experiment in a line: small molecules binding calmodulin-1 with EGTA – biochemical, small-molecule microarray, Cy5-labelled CALM1, profiling panel (AID 1111).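 Also: labelled calmodulin applied in Tris saline Tween buffer holding calcium plus EGTA and DTT.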 The conditions noted are these: Cy5-CALM1 binding fluorescence, higher = more signal.
Assay [15] shares this target. The experiment in a line: small molecules binding Ca-loaded calmodulin-1 – biochemical, small-molecule microarray, Cy5-labelled CALM1, plus calcium, artefact control for SMM control-protein annotation, profiling panel (AID 1112).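 Also: score merges spot fluorescence with signal to noise from triplicate slides.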 The conditions noted are these: Cy5-CALM1 binding fluorescence, higher = more signal.
The nature of assay [16]: probe aWnt5a binding to arrayed compounds – biochemical, biotinylated probe, 635/667 nm fluorescence, primary screen (AID 1113).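 Also: score merges 667 nm fluorescence intensity with signal-to-noise per printed feature.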 Particulars: small-molecule microarray, higher = more signal.
The nature of assay [17]: probe aShh binding to arrayed compounds – biochemical, biotinylated probe, 635/667 nm fluorescence, primary screen (AID 1114).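 Also: probe is biotin-labelled aShh protein from a stem cell growth factor screen; measures binding of labelled protein to compounds printed on the slide; score merges feature fluorescence at 667 nm with signal-to-noise.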 Particulars: small-molecule microarray, higher = more signal.
A short description of assay [18]: probe aNog binding to arrayed compounds – biochemical, biotinylated probe, 635/667 nm fluorescence, primary screen (AID 1115).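 Also: probe is biotinylated aNog protein used at 0.15 µg/mL for 1 h at 4 C; z-score combines 667 nm fluorescence of each spot with its signal to noise.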 Particulars: small-molecule microarray, higher = more signal.
The target in assay [19] is Torsin-1A-interacting protein 1 (Homo sapiens) (UniProt Q5JTV8). The experiment in a line: compound microarray binding of lysate hLAP1 – cell lysate, small-molecule microarray, COS7 lysate, 635/667 nm fluorescence, primary screen (AID 1116). Particulars: 635 nm fluorescence, higher = more signal.
Sequence of Torsin-1A-interacting protein 1 (Homo sapiens) (Q5JTV8 whole entry, looked up): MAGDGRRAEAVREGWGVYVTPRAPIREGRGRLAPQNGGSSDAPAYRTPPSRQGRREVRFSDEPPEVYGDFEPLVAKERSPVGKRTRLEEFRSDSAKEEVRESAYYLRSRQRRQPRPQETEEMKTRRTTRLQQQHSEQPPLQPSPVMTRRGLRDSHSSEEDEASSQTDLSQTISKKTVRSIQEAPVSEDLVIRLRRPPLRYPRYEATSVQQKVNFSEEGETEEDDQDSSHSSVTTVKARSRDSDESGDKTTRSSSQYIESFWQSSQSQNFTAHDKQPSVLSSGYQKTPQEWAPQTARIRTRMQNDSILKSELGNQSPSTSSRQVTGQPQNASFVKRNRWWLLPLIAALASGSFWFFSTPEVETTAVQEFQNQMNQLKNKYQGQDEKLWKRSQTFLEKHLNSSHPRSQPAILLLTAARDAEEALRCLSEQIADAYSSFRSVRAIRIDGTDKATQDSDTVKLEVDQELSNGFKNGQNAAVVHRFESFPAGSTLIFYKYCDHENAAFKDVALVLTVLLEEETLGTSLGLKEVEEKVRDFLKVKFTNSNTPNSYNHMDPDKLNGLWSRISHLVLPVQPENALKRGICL
The target of assay [20] is Alpha-bungarotoxin (Bungarus multicinctus) (UniProt P60615). Description: compounds binding labelled alpha-BTX control protein – biochemical, small-molecule microarray, Alexa647 label, 635/667 nm fluorescence, artefact control for SMM control protein annotation, profiling panel (AID 1117). Particulars: alpha-BTX-A647 binding fluorescence, higher = more signal.
Sequence of Alpha-bungarotoxin (Bungarus multicinctus) (P60615 whole entry, looked up): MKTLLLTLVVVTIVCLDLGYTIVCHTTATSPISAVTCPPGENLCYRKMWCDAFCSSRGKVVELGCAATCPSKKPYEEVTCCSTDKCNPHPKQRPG

Active and inactive are the calls of the source.

As for `CC(C)C[C@@H]1NC(=O)[C@@]23C(=O)N[C@@H](Cc4ccccc4)C2[C@H](C)[C@@]2(C)O[C@H]2C3/C=C/C/C=C\CNC(=O)[C@@H](C)NC1=O` (stereo not given in full), the composite z-score is 1.72 in [1]; -0.416 in [2]; -0.601 in [3]; -0.052 in assay [5]; -0.608 in assay [6]; 0.401 in assay [7]. The composite z-score was 0.331 in assay [8]; 0.431 in [9]; 1.27 in [10]; -0.702 in assay [11]; 0.58 in assay [13]; -0.463 in assay [14]. Besides, the composite z-score was -1.19 in [15]; -0.228 in assay [16]; 0.0899 in assay [17]; -0.636 in assay [18]; -0.212 in assay [19]; -0.116 in [20]. In addition, the figures for the z-score in assay [4] and in [12] were -1.34 (inactive) and 0.0935, respectively.
Regarding `O=C1NC(=O)C2C1C=CC(C(O)c1ccccn1)N2Nc1ccc(Cl)cc1Cl` (stereo not given), the composite z-score in [1] is 0.827; in [2] it was 0.315; in assay [3] it was 0.717; in assay [5] it was 0.0551; in [6], -0.0767; in assay [7], 0.107. Moreover, the composite z-score in assay [8] is -0.196; in assay [9] it was -0.35; in assay [10], 0.386; in assay [11], 0.553; in assay [13], 0.0905; in assay [14], 1.46. In addition, the composite z-score in [15] was 0.819; in assay [16] it was -0.16; in [17], 0.171; in assay [18], 0.383; in [19], 0.422; in [20], -0.0671. Also, the z-score in [4] is 1.54 (inactive); in [12] it was 0.812.
With `CC(C)C(=C=CC[C@@H](O)c1cccc(OCCO)c1)C[C@@H](O)c1ccccn1`, the composite z-score was 0.862 in assay [1]; -0.261 in assay [2]; -0.315 in assay [3]; 0.285 in [5]; -0.366 in assay [6]; -0.604 in assay [7]. The composite z-score in assay [8] was 0.0146; in assay [9], 0.0852; in assay [10], 0.139; in [11], 0.0406; in [13], -0.315; in assay [14], -0.303. Besides, the composite z-score was -0.207 in [15]; -0.152 in assay [16]; -0.154 in assay [17]; -0.104 in assay [18]; 1.63 in assay [19]; -0.142 in assay [20]. The z-score was 0.111 (inactive) in [4] and -0.658 in assay [12].
In the case of `CC1(C)C(=O)C(c2ccccc2)=C2CN3C(=O)N(CCc4ccccc4)C(=O)C3(Cc3ccc(F)cc3)C=C21` (stereo not given), the composite z-score is 0.251 in assay [1]; 1.19 in [2]; 1.24 in assay [3]; -0.236 in assay [5]; -0.556 in assay [6]; -0.554 in [7]. Besides, the composite z-score in assay [8] was -0.0423; in assay [9] it was -1.11; in assay [10] it was 0.958; in assay [11], 0.754; in [13], -1.24; in assay [14], 1.11. Moreover, the composite z-score in [15] turned out to be 0.725; in [16], 0.317; in [17], 0.717; in assay [18], 1.8; in assay [19] it was 0.551; in assay [20], 0.273. The z-score in assay [4] is -0.274 (inactive); in assay [12], -1.47.
With `O=C(N1CCOCC1)[C@@]1(CCS(=O)(=O)c2ccccc2)N=C(c2ccc(OCCCO)cc2)O[C@H]1c1ccccc1`, the composite z-score is 1.64 in [1]; 1.42 in [2]; 1.33 in assay [3]; 0.646 in assay [5]; 1.22 in [6]; -0.412 in assay [7]. Also, the composite z-score in assay [8] is 0.424; in assay [9], -0.383; in assay [10] it was 0.382; in assay [11] it was 1.1; in assay [13], -0.563; in assay [14], 2.58. The composite z-score in [15] was 1.33; in assay [16], -0.0084; in assay [17], -0.0441; in assay [18] it was -0.273; in assay [19], 1.85; in assay [20], 2.84. The z-score is 2.21 (inactive) in assay [4] and -0.892 in assay [12].
